# From PubChem BioAssay AID463173 (ICCB-Longwood Screening Facility, Harvard Medical School, 2010)
# The whole screen tested about 52,000 compounds, of which about 4,300 (8.3%) were called active. No stated cut-off is given here; in the data, active means survival mostly below about 52% (no sharp cut-off); inactive means mostly above about 56%. What follows is part of a selection rich in actives, with near analogues and random picks from the rest.
# Test system: DeltatarO mutant
# Assay: S. aureus survival, RN4220 and DeltatarO strains – OD600, teichoic acid synthesis inhibitors, primary screen (AID 463173)
# Settings: S. aureus RN4220 wild type/DeltatarO growth, OD600, 18 h, hits give low values, screened at 18.75 µg/mL (by protocol)
row,Structure (SMILES),survival
1,COc1cc2nc(NCc3ccccc3Cl)n3nc(-c4cccnc4)nc3c2cc1OC,105% (inactive)
2,CNC(=S)N(Cc1ccco1)Cc1cc2ccc(C)cc2[nH]c1=O,99% (inactive)
3,COC(=O)c1ccc2c(c1)N(CC(=O)Nc1cccc(Cl)c1C)C(=O)c1ccccc1S2,74% (inactive)
4,O=C(Nc1cccc(F)c1)[C@@H](c1ccccc1)N1Cc2ccccc2C1=O,46% (active)
5,CCN(CC)C(=O)c1sc2c(c1C)c(=O)n(-c1ccc(Cl)c(Cl)c1)c(=O)n2CC(=O)Nc1cccc(OC)c1,70% (inactive)
6,O=C(NCCN1CCCC1)c1ccc(Cl)cc1,98% (inactive)
7,O=S(=O)(c1ccc(C2CCCCC2)cc1)N1CCN(c2cc(Cl)ccc2Cl)CC1,72% (inactive)
8,O=C(Nc1ccccc1C(=O)N1CCOCC1)C1COc2ccccc2O1 (stereo unspecified),95% (inactive)
9,CCOc1ccc(CCNC(=O)CCc2c(C)nc3cc(-c4ccccc4OC)nn3c2C)cc1,50% (active)
10,CCOC(=O)c1cccc(Nc2cc(C)nc(C)n2)c1,65% (inactive)
11,COCCn1c(=NC(=O)c2ccc3c(c2)OCCO3)sc2cc(C(=O)OC)ccc21,86% (inactive)
12,COc1ccc(N2CC(NC(=O)c3c(F)cccc3Cl)CC2=O)cc1OC (stereo unspecified),95% (inactive)
13,O=C(COc1ccccc1)OCc1cc(=O)n2nc(-c3cccs3)sc2n1,88% (inactive)
14,O=C(Nc1ccc(F)cc1Cl)n1ncc2cc(Cl)ccc21,13% (active)
15,O=C(NCCc1ccc(Cl)cc1)c1ccc(CS(=O)(=O)Cc2ccccc2F)o1,-1% (active)
16,CCOc1ccccc1NC(=O)N(C)CCc1c(C)nn(CC)c1C,120% (inactive)
17,Cc1cccc(-c2cc(NC(=O)c3ccccc3C)n(-c3ccccc3)n2)c1,80% (inactive)
18,Cc1ccc(S(=O)(=O)N2CCN(Cc3ccc4c(c3)OCO4)CC2)cc1,70% (inactive)
19,Cc1ccc(NC(=O)CCCn2c(=O)c3cccn3c3ccccc32)c(Cl)c1,51% (inactive)
20,CCN1CCC(N(Cc2cccc(OC)c2)C(=O)Nc2ccc(C)cc2Cl)CC1,66% (inactive)
21,Cc1cccc(N2CCN(S(=O)(=O)c3nnc(NC(=O)c4ccc(Cl)cc4)s3)CC2)c1,54% (inactive)

row,Structure (SMILES),survival
1,CCOc1ccc(NC(=O)C2CCCN(S(=O)(=O)c3c(C)noc3/C=C/N(C)C)C2)cc1 (stereo unspecified),94% (inactive)
2,O=C(CCCc1nc(-c2ccccc2)no1)Nc1cc(C(F)(F)F)cc(C(F)(F)F)c1,19% (active)
3,Cc1cccc(NC(=O)c2ccc(-n3cnc4cccnc43)cc2)c1C,82% (inactive)
4,COc1cccc(OC(=O)CSc2nnc(-c3ccc4c(c3)OCO4)o2)c1,59% (inactive)
5,COc1ccc(-c2nc(S(=O)(=O)c3ccccc3)c(N3CCCCC3)o2)cc1,74% (inactive)
6,CC(C)(C)c1ccc(OCC(=O)N2CCC(c3nc4ccccc4s3)CC2)cc1,84% (inactive)
7,Cc1cc(Nc2cccc(Cl)c2C)n2nc(Cc3ccccc3)nc2n1,49% (active)
8,CC(C)CCNC(=O)c1cc(-c2ccc(Br)s2)nc2ccccc12,81% (inactive)
9,COc1ccccc1C(=O)NCC(c1ccc(N(C)C)cc1)N1CCc2ccccc21 (stereo unspecified),46% (active)
10,Cc1ccc2onc(CC(=O)N3CCN(c4cc(Cl)ccc4C)CC3)c2c1,96% (inactive)
11,COc1ccccc1C(=O)Nc1nnc(S(=O)(=O)N2CCN(c3ccc(F)cc3)CC2)s1,50% (inactive)
12,COc1ccccc1CN1C(=O)CN(C2CCCCCC2)C(=O)C1c1ccc(C)cc1 (stereo unspecified),88% (inactive)
13,Cc1ccc(NC(=O)CSc2nc(-c3cccs3)cc(C(F)(F)F)n2)cc1C,155% (inactive)
14,Cc1csc2nc(-c3cccc(NS(C)(=O)=O)c3)cn12,88% (inactive)
15,CCc1cccc(C)c1NS(=O)(=O)c1cc2[nH]c(=O)c(=O)[nH]c2cc1C,80% (inactive)
16,Cc1nn(C)c2c1c(-c1ccccc1)cc(=O)n2CC(=O)NC(C)(C)C,113% (inactive)
17,Cc1ccc(Cl)cc1NC(=O)Nc1cccc(OCc2cc(=O)n3ccccc3n2)c1,72% (inactive)
18,COC(=O)c1ccc(NC(=O)CC2C(=O)N(c3cccc(OC)c3)C(=O)N2Cc2cccc(OC)c2)cc1 (stereo unspecified),105% (inactive)
19,Oc1ccccc1Nc1nc2ccccc2n2nnnc12,80% (inactive)
20,Cc1ccc2oc(=O)n(CCNC(=O)Nc3ccc(Cl)cc3)c2c1,72% (inactive)
21,CC(CCO)Nc1nc2c(c(=O)n(C)c(=O)n2C)n1Cc1ccc(Br)cc1 (stereo unspecified),140% (inactive)

row,Structure (SMILES),survival
1,COc1ccc(NC(=O)c2c(C)oc3ccc(O)c(CN4CCC(C)CC4)c23)cc1,57% (inactive)
2,COc1cccc(N2CCN(c3ncnc4c3nc3n4CCCCC3)CC2)c1,20% (active)
3,CCN(CC)c1ccc(NC(=O)CN2CCN(c3ccccc3F)CC2)cc1,75% (inactive)
4,O=C(Cn1nc(-c2ccc(Cl)cc2)c2ccccc2c1=O)Nc1cccc(Br)c1,28% (active)
5,Cc1ccc(CNC(=O)CN(c2ccc(C(C)C)cc2)S(=O)(=O)c2c(C)n[nH]c2C)cc1,43% (active)
6,CCc1ccc2c(c1)C1(NN=C(c3ccccc3)S1)C(=O)N2 (stereo unspecified),0% (active)
7,COCCCNC(=O)Nc1cc(C(=O)NCc2ccc(OC)cc2)ccc1N1CCCC1,67% (inactive)
8,Cc1ccc(NS(=O)(=O)c2ccc3c(c2)NC(=O)CCS3)c(Br)c1,-1% (active)
9,CCOc1ccc(-c2csc(/C(C#N)=C/c3ccc(Br)cc3)n2)cc1,55% (inactive)
10,Oc1ccccc1C1OCC(C2CC=CCC2)CO1 (stereo unspecified),96% (inactive)
11,COc1ccc(N(C)C(=O)c2oc(=O)c3ccccc3c2-c2ccc(C)cc2)c(OC)c1,97% (inactive)
12,CCc1ccc(NC(=O)CSc2ccc(-c3cccs3)nn2)cc1,72% (inactive)
13,CCC1Oc2ccccc2N(CC(=O)NCc2ccccc2)C1=O (stereo unspecified),-1% (active)
14,O=C(O)COc1ccccc1C1Nc2ccccc2-c2nnc(SCc3ccc(Cl)cc3)nc2O1 (stereo unspecified),66% (inactive)
15,Cc1ccccc1C(=O)Nc1cccc(C(=O)OCc2cc(=O)n3c4c(sc3n2)CCCC4)c1,46% (active)
16,Cc1ccc(CNC(=O)CSCc2nc(-c3ccc(Cl)cc3)oc2C)cc1,66% (inactive)
17,Cc1ccc(OCC(=O)OC2=C(C(=O)c3ccccc3)N(C)S(=O)(=O)c3ccccc32)cc1,82% (inactive)
18,COc1ccc(-c2cc(C(F)(F)F)n3nc(-c4ccccc4)cc3n2)cc1OC,61% (inactive)
19,CCn1c2ccccc2c2cc(CN3CCN(Cc4ccco4)CC3)ccc21,81% (inactive)
